In paper PMC7862700, “An all-to-all approach to the identification of sequence-specific readers for epigenetic DNA modifications on cytosine”:

Experiments:
Test in all cases: DAPPL (digital affinity profiling via proximity ligation, sequencing); 10 mM Tris-HCl pH 7.5, 50 mM NaCl, 1 mM DTT, 4% glycerol, room temperature, 30 min; GST-TFs on glutathione beads, 16-mer random dsDNA library, 0.1% formaldehyde crosslink after washing; high values mean tight binding
[1] = target: T1, ELK1 (Homo sapiens, UniProt P19419 1-428); conditions: protein: recombinant; tags: N-terminal GST; dsDNA, one strand shown
T1 sequence: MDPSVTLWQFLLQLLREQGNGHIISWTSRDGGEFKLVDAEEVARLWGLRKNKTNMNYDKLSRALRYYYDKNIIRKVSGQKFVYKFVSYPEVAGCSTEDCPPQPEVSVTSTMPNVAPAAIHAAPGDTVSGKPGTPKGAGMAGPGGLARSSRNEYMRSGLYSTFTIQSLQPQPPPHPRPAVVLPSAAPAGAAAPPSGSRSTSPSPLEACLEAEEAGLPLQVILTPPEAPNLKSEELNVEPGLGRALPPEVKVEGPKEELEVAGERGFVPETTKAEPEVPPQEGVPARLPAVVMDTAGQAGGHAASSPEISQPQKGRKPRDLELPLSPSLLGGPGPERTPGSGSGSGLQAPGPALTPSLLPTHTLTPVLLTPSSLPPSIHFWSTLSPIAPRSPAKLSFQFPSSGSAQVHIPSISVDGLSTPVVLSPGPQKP
Procedure, shortened: (§1)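 In yeast, human transcription factors were expressed with a GST fusion, then pulled down on glutathione beads and given DNA barcodes. Pooled with a tag-only sample, they were exposed to 200 nmole of a 16-mer random double-stranded DNA library (Tris/NaCl/DTT/glycerol buffer, room temperature, 30 min), washed, crosslinked with 0.1% formaldehyde, proximity-ligated using BsaI/T4 ligase for 1 h at 37 °C, PCR-amplified and read on an Illumina NextSeq500. Each hexamer's frequency of reads for a factor, divided by the matching frequency for the tag-only sample, gives the binding signal.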

[2] = target: T2, GABPA (Homo sapiens, UniProt Q06546 1-454); conditions: protein: recombinant; tags: N-terminal GST; dsDNA, one strand shown
T2 sequence: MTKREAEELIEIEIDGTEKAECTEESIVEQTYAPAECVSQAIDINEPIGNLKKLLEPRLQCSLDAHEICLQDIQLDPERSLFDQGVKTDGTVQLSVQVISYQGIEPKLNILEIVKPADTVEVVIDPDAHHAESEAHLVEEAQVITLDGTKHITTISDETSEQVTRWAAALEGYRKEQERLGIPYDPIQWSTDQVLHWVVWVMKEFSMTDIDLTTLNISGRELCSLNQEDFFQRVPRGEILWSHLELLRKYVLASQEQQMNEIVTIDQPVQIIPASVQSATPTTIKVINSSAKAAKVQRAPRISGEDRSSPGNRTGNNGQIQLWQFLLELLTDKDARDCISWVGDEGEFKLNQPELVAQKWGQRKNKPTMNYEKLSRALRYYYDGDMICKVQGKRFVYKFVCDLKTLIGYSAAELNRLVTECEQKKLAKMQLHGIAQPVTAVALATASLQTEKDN
Procedure, shortened: as §1

[3] = target: T3, ERG (Homo sapiens, UniProt P11308 1-479); conditions: protein: recombinant; tags: N-terminal GST; dsDNA, one strand shown
T3 sequence: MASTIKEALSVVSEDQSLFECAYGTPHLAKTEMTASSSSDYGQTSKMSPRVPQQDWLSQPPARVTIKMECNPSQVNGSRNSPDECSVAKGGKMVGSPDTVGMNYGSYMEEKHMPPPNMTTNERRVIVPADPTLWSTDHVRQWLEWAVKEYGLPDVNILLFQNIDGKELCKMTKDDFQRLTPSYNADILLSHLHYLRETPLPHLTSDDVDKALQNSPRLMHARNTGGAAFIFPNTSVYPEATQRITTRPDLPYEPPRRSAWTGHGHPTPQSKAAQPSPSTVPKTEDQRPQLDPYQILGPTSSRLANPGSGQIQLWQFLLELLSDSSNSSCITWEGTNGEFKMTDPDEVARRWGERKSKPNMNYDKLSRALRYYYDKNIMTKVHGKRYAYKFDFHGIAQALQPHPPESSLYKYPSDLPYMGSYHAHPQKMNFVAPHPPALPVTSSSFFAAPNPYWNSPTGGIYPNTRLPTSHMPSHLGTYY
Procedure, shortened: as §1

[4] = target: ELF1 (Homo sapiens, UniProt P32519 1-619); conditions: protein: recombinant; tags: N-terminal GST; dsDNA, one strand shown
Procedure, shortened: as §1

[5] = target: T4, EHF (Homo sapiens, UniProt Q9NZC4 1-300); conditions: protein: recombinant; tags: N-terminal GST; dsDNA, one strand shown
T4 sequence: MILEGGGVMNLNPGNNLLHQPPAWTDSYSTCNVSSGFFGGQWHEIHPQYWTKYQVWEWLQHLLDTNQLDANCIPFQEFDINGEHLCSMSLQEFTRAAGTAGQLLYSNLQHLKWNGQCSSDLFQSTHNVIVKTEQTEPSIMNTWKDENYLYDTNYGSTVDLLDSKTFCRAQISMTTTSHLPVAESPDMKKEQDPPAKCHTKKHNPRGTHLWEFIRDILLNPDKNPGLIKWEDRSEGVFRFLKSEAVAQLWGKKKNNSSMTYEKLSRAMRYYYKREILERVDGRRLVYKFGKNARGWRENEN
Procedure, shortened: as §1

[6] = target: SPIB (Homo sapiens, UniProt Q01892 1-262); conditions: protein: recombinant; tags: N-terminal GST; dsDNA, one strand shown
Procedure, shortened: as §1

[7] = target: HSF1 (Homo sapiens, UniProt Q00613 1-529); conditions: protein: recombinant; tags: N-terminal GST; chain copies: 3; dsDNA, one strand shown
Procedure, shortened: as §1

[8] = target: ELF4 (Homo sapiens, UniProt Q99607 1-663); conditions: protein: recombinant; tags: N-terminal GST; dsDNA, one strand shown
Procedure, shortened: as §1

[9] = target: T5, ELK4 (Homo sapiens, UniProt P28324-2 1-405); conditions: protein: recombinant; tags: N-terminal GST; dsDNA, one strand shown
T5 sequence: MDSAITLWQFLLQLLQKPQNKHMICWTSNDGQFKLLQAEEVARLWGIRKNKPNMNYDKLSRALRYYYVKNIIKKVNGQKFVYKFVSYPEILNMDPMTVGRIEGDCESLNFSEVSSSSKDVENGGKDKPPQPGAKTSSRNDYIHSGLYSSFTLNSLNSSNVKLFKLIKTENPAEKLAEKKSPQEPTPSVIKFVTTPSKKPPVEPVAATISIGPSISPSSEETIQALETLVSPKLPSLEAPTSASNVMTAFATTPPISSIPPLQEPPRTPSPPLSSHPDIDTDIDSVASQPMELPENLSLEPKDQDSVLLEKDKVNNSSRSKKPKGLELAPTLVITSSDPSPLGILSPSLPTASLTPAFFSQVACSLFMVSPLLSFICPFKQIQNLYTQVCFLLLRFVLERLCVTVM
Procedure, shortened: as §1

[10] = target: T6, ELF3 (Homo sapiens, UniProt P78545 1-371); conditions: protein: recombinant; tags: N-terminal GST; dsDNA, one strand shown
T6 sequence: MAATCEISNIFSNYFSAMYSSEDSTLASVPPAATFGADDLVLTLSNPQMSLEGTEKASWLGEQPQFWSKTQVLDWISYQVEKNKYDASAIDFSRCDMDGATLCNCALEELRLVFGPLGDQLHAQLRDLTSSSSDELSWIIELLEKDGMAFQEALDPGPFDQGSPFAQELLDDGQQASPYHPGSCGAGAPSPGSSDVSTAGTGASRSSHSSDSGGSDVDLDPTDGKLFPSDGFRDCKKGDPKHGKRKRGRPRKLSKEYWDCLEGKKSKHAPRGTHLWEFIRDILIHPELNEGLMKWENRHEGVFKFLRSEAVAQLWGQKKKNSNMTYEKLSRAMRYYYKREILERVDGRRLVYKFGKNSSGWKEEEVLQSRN
Procedure, shortened: as §1

[11] = target: CRX (Homo sapiens, UniProt O43186 1-299); conditions: protein: recombinant; tags: N-terminal GST; dsDNA, one strand shown
Procedure, shortened: as §1

[12] = target: ETV1 (Homo sapiens, UniProt P50549 1-477); conditions: protein: recombinant; tags: N-terminal GST; dsDNA, one strand shown
Procedure, shortened: as §1

[13] = target: T7, ERF (Homo sapiens, UniProt P50548 1-548); conditions: protein: recombinant; tags: N-terminal GST; dsDNA, one strand shown
T7 sequence: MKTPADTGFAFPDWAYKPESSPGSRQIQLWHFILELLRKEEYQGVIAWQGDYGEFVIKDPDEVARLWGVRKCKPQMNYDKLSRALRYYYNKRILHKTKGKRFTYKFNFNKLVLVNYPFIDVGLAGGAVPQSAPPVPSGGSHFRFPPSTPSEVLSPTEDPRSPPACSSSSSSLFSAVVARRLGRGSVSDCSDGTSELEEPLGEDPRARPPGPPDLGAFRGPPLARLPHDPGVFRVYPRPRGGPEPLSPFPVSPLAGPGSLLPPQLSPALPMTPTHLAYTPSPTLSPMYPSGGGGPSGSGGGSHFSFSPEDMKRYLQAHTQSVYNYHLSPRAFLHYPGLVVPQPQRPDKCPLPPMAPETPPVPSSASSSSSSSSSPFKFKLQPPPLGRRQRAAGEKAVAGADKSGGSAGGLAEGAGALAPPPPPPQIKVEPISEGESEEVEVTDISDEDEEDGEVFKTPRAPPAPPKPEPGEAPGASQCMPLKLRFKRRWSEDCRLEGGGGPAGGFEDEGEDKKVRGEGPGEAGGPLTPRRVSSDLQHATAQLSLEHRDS
Procedure, shortened: as §1

[14] = target: T8, ETV3L (Homo sapiens, UniProt Q6ZN32 1-361); conditions: protein: recombinant; tags: N-terminal GST; dsDNA, one strand shown
T8 sequence: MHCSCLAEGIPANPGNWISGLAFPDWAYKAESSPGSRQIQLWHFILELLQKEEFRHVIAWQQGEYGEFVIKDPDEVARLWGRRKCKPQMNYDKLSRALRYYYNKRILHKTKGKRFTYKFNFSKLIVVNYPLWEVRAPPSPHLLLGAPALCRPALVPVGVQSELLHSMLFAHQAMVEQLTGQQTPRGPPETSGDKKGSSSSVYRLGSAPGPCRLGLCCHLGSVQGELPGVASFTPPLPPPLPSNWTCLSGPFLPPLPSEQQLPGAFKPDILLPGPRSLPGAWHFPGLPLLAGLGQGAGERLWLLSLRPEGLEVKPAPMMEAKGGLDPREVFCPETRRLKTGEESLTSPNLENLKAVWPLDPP
Procedure, shortened: as §1

[15] = target: T9, SPDEF (Homo sapiens, UniProt O95238 1-335); conditions: protein: recombinant; tags: N-terminal GST; dsDNA, one strand shown
T9 sequence: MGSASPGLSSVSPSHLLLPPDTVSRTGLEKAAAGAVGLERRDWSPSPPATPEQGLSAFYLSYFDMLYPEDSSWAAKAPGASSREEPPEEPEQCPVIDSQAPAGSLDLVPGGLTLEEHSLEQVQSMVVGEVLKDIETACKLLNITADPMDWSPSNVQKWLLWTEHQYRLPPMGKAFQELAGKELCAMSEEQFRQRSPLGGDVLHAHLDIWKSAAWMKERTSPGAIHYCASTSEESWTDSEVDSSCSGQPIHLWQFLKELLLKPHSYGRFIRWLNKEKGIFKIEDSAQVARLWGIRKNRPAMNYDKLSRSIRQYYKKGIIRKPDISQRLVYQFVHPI
Procedure, shortened: as §1

[16] = target: T10, ETV7 (Homo sapiens, UniProt Q9Y603 1-341); conditions: protein: recombinant; tags: N-terminal GST; dsDNA, one strand shown
T10 sequence: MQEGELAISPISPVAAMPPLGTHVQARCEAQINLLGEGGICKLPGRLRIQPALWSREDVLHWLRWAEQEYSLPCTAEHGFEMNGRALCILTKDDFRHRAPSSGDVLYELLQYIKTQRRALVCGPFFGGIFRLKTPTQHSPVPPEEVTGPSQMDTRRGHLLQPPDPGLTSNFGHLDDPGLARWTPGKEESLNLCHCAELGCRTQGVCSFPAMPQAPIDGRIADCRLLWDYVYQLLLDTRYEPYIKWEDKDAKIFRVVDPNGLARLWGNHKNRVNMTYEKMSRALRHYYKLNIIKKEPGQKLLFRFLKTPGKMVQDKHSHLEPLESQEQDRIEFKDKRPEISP
Procedure, shortened: as §1

[17] = target: T11, ELF5 (Homo sapiens, UniProt Q9UKW6-2 1-255); conditions: protein: recombinant; tags: N-terminal GST; dsDNA, one strand shown
T11 sequence: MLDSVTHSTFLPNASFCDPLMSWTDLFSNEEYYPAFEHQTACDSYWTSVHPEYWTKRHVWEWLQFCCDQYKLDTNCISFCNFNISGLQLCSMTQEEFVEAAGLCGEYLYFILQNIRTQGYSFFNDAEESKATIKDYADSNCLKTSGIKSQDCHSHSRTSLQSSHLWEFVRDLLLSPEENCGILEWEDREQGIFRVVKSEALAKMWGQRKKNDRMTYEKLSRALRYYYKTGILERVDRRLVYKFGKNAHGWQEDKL
Procedure, shortened: as §1

[18] = target: T12, ETV3 (Homo sapiens, UniProt P41162-2 1-143); conditions: protein: recombinant; tags: N-terminal GST; dsDNA, one strand shown
T12 sequence: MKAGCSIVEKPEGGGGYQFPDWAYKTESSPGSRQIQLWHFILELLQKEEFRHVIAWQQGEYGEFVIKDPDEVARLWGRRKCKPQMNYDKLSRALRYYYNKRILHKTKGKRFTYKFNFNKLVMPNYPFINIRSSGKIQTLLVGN
Procedure, shortened: as §1

Sequence of ELF4 (Q99607 whole entry): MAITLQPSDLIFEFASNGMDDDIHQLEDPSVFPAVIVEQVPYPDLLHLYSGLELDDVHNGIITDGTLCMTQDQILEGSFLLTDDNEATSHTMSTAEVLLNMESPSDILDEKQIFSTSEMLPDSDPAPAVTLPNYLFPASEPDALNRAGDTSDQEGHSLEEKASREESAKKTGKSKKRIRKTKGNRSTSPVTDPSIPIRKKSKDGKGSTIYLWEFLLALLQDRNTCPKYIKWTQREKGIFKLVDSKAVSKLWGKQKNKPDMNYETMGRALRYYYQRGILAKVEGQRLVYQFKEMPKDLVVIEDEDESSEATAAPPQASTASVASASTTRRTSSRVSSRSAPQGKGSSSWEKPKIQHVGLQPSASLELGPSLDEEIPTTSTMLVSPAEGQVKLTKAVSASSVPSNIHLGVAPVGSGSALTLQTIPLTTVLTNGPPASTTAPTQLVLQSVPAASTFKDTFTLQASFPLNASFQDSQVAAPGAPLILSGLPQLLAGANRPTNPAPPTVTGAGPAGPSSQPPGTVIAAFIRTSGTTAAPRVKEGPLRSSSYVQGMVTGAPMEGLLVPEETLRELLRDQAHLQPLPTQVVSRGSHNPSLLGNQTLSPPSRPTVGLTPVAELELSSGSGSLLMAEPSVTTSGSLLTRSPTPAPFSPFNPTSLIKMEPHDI
Sequence of ELF1 (P32519 whole entry): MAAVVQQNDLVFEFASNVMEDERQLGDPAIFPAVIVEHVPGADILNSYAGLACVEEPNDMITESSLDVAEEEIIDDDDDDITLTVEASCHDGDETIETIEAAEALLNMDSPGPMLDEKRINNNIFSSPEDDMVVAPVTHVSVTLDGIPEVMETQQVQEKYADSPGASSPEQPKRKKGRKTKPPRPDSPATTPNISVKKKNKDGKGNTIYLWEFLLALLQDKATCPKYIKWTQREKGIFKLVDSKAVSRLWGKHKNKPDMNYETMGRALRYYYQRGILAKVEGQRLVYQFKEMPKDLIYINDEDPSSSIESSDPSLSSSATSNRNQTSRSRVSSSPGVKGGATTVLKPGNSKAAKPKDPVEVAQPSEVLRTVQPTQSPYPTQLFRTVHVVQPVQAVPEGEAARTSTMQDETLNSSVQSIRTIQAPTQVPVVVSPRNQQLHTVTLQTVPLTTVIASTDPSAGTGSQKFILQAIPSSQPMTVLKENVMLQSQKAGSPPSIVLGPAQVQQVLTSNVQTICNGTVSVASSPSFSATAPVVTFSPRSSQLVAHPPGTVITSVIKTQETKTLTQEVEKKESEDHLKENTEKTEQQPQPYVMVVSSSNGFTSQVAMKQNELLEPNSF
Sequence of ETV1 (P50549 whole entry): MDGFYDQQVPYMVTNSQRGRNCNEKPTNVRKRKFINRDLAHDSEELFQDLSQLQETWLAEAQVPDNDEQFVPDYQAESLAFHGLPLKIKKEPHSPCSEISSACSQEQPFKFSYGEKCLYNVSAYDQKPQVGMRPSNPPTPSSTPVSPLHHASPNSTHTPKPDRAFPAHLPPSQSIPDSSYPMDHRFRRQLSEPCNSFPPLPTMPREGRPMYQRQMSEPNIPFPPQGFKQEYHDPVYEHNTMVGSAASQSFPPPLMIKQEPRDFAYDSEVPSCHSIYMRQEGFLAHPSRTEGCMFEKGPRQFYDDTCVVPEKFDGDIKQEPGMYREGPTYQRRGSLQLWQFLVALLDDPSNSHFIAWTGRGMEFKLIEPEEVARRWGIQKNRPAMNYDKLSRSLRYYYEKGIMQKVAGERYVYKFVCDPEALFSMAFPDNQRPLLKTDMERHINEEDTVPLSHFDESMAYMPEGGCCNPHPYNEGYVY
Sequence of HSF1 (Q00613 whole entry): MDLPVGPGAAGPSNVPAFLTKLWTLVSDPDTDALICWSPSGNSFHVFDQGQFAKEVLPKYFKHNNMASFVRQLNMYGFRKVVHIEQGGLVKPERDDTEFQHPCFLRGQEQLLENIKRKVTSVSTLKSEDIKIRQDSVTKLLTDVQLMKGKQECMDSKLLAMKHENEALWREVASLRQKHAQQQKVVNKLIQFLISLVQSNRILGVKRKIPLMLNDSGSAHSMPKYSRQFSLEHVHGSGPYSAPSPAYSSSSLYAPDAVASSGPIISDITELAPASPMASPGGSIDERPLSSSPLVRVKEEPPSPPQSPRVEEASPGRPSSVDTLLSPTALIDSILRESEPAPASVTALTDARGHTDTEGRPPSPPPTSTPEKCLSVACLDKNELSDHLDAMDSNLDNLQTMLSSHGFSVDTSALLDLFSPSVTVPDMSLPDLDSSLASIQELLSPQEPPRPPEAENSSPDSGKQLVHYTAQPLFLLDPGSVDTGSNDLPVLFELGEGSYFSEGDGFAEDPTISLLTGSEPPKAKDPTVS
Sequence of CRX (O43186 whole entry): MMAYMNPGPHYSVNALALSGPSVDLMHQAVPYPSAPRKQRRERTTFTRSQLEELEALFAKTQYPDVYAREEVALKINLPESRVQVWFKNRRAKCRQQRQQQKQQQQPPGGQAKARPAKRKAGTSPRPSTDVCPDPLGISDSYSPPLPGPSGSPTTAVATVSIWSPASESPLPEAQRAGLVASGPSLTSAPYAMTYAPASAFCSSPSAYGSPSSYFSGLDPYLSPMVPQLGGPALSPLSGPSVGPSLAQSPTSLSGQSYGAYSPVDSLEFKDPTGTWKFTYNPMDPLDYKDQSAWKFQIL
Sequence of SPIB (Q01892 whole entry): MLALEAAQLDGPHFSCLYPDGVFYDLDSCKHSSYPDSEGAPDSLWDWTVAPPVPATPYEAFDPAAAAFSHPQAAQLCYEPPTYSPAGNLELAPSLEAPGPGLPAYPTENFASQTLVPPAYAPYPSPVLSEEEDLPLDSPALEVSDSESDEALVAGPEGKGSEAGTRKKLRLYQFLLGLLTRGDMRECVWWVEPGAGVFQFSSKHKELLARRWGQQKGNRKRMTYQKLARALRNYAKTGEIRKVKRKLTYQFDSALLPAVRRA

GCGAAT
binding signal [1]: 1.07 fold enrichment (6-mer frequency, TF over GST control)
binding signal [2]: 1.05 fold enrichment (6-mer frequency, TF over GST control)
binding signal [3]: 1.08 fold enrichment (6-mer frequency, TF over GST control)
binding signal [4]: 1.11 fold enrichment (6-mer frequency, TF over GST control)
binding signal [5]: 1.17 fold enrichment (6-mer frequency, TF over GST control)
binding signal [6]: 1 fold enrichment (6-mer frequency, TF over GST control)
binding signal [7]: 1.27 fold enrichment (6-mer frequency, TF over GST control)
binding signal [8]: 1.02 fold enrichment (6-mer frequency, TF over GST control)
binding signal [9]: 1.17 fold enrichment (6-mer frequency, TF over GST control)
binding signal [10]: 1.12 fold enrichment (6-mer frequency, TF over GST control)
binding signal [11]: 1.08 fold enrichment (6-mer frequency, TF over GST control)
binding signal [12]: 1.04 fold enrichment (6-mer frequency, TF over GST control)
binding signal [13]: 1.05 fold enrichment (6-mer frequency, TF over GST control)
binding signal [14]: 1.06 fold enrichment (6-mer frequency, TF over GST control)
binding signal [15]: 1.08 fold enrichment (6-mer frequency, TF over GST control)
binding signal [16]: 1.04 fold enrichment (6-mer frequency, TF over GST control)
binding signal [17]: 1.04 fold enrichment (6-mer frequency, TF over GST control)
binding signal [18]: 1.07 fold enrichment (6-mer frequency, TF over GST control)
